Columns and labels:
Experiment in all cases: PBM binding z-score (relative to random genomic background probes); higher = stronger binding; sequences stand for … in GC…GCGATTGACAGCGTAGAATGAAGG
[1] = tested on: RARb homodimer (NR concentration 270 nM)
Method in brief: (§1)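 Antibodies against each partner of ligand-free nuclear receptor dimers (one per run) detected binding on custom Agilent 4×180K protein-binding microarrays after 1 h incubation. The double-stranded probes had 34-nt variable regions carrying direct-repeat seeds, single-nucleotide variants, half-site ablations and random human genomic background sequences. Binding z-scores, from regression-normalized fluorescence, use the random background probes as reference.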

[2] = tested on: RARg:RXRa (NR concentration 270 nM, RXRa partner concentration 90 nM)
Method in brief: as §1

[3] = tested on: RARg homodimer (NR concentration 270 nM)
Method in brief: as §1

[4] = tested on: RXRa DBDmut IVT, anti-RXR (DBD mutation: RXRa K156A/R161A, NR concentration 90 nM)
Method in brief: as §1

[5] = tested on: RXRa homodimer (NR concentration 180 nM)
Method in brief: as §1

[6] = tested on: THRa:RXRa (NR concentration 90 nM, RXRa partner concentration 90 nM)
Method in brief: as §1

[7] = tested on: THRa homodimer (NR concentration 90 nM)
Method in brief: as §1

[8] = tested on: VDR homodimer (NR concentration 270 nM)
Method in brief: as §1

Sequence	PBM binding z-score [1]	PBM binding z-score [2]	PBM binding z-score [3]	PBM binding z-score [4]	PBM binding z-score [5]	PBM binding z-score [6]	PBM binding z-score [7]	PBM binding z-score [8]
GCTCGGAGGACAAGGTCAGACCTTTGTCCGTAGA	3.1	3.68	3.51	0.424	3.12	2.94	1.47	0.924
TCTAGTTGGTCACGGAGGCCACACACGACGGGTA	2.01	1.65	2.06	0.633	1.06	0.977	0.377	0.2
GCGACTGGGGCATCAACAGGTTACCATAACTTAA	1.25	0.983	0.509	0.306	0.415	0.721	-0.0396	-0.142
CAAACTAGGTCAAGAGGTGAAAGTCCGCTTCCCG	4.18	5.62	5.36	1.5	4.52	3.58	1.67	0.973
GCTGCTAGGTCAACTGACGGTCAGCTAAAGCTCG	4.31	6.76	5.94	1.64	3.33	3.21	0.993	-0.00537
TCATATAGGTAAACAGGTGAAAGTTCGTAAGTTA	1.49	1.11	0.601	1.62	2.31	1.4	0.587	1.55
TCTAGTTGTTCAAAGGTCACACACTCGAAATGCG	5.28	6.3	6.07	2.05	7.19	4.11	2.21	2.78
CCAGACAGGTGAGAAGGCAACTCAGCCTCGATTA	0.103	0.0395	0.271	0.0472	0.0532	-0.202	-0.363	0.221
GTACCAAGTTGAATAGGTCGTTGATGAGTAGGCG	0.758	0.982	0.525	0.103	0.719	0.151	-0.492	0.477
AGAATGAGGTTATGATCAGGGAAACAGAATACAT	0.715	1.74	1.11	1.02	2.16	2.44	0.714	0.317
AGAACGAGGGCAATGAGCTGATAGCACGGGTGGC	0.707	1.15	1.22	1.19	0.871	0.598	-0.379	0.597
CGCCCAAGGTCAAGGTCAGTGAAAGAGACTCGAA	5.33	6.54	7.08	3.25	6.2	4.42	3.53	2.96
GGAACGAGGGCATTCGCGTTGATAGCATGGCGAT	0.582	0.978	1.21	2.75	0.746	1.08	-0.426	1.79
TGAATGAGGTTATAAGATCAGAGAACGTTGCAAA	-0.136	1.39	0.985	0.35	1.74	1.55	-0.514	0.234
TCTATTAGTTGTTTAGGGCAACCGAAACAGCGGA	0.623	0.681	0.7	0.754	0.557	1.07	0.864	0.463
TTACCAAGGTGAAAGGTCCTTGATGCACGCCTTG	1.22	1.67	0.796	-0.243	2.47	2.28	0.542	-0.756
TAGCCTAGGTCATGCCGGCCAGTATAGTGTCGGC	2.79	3.6	3.93	0.522	2.62	2.72	0.854	0.14
TAGCCTAGGTCAGATTGGGCCAGTATACGCTATA	2.06	2.79	3.72	-0.225	1.25	3.56	-0.0542	-0.257
CAAACTAGGTCAAAGGTAAAAGTCGAGCCAACCA	2.87	5.02	4.78	2.02	5.74	3.26	0.692	0.479

Sequence	PBM binding z-score [1]	PBM binding z-score [2]	PBM binding z-score [3]	PBM binding z-score [4]	PBM binding z-score [5]	PBM binding z-score [6]	PBM binding z-score [7]	PBM binding z-score [8]
GGAATGAGGGCAAAGTTGATAGCATCTGTCGACG	1.42	2.19	1.83	2.73	2.31	1.89	0.391	1.75
CTTCAAAGTTCAAGGTAACGTAACAGAAAGCAGC	3.62	5.19	6.14	4.34	4.62	2.96	1.34	3.44
ATCTCTAGGTAACGATAGTTCAGTGAATGCAAAT	0.983	0.601	0.702	-0.137	0.128	0.928	0.354	0.517
TTACCAAGGTGAGCTGAGGTCGTTGAGCCAACTC	1.75	1.39	0.933	-0.158	1.48	4.77	2.04	1.96
ATATGAAGGTTAGCTGGGGTCATTCAGACTAGGC	4.37	4.69	3.82	1.97	6.06	5.24	3.38	5.65
CGAACTAGGTCCAGGACAGTGAATCTCCGCACGC	-0.206	-0.326	-0.183	0.703	-0.387	0.749	0.778	0.133
CCTACTGGGCCATCAGTTCATTGATATCAACGTT	0.932	0.31	0.439	0.88	-0.0335	0.411	0.333	3.3
ATCTCTAGGTAAGACTCAGTTCAGTGAAGAACGC	0.723	0.0914	0.115	0.479	-0.0944	0.922	0.796	1.42
ACAGACAGGTGATGAAGGTACCTCAGGCTATCAT	-0.181	0.158	0.411	-0.579	0.4	0.509	-0.21	-0.451
TAGCCTAGGTCATGGGGCCAGTATAGTACGCATC	3.29	4.5	4.7	0.621	3.6	3.49	1.43	1.05
ATCTCTAGGTCAAGTTCAGTGAAAGATCGATAGA	3.89	4.93	5.92	2.98	3.73	3.44	2.16	3.44
ATCTCTAGGTAAAGCTCAGTGAAAGATCGATAGA	-0.225	0.103	0.259	-0.165	-0.128	0.19	-0.0384	-0.271
CCGACTGGGGCATAAGGTTACCACAAGCCAGCCC	1.92	1.8	1.2	-0.196	1.32	2.04	1.37	0.195
CGTACTGGGCCAAGGTCATTGATCAGTCAAAGCA	3.36	3.89	3.26	1.57	3.05	3.42	2.56	3.55
CTTGAAAGGTCGGTTGAGGTGAGTATACGGATAA	2.58	2.6	2.68	1.35	2.5	4.93	1.42	0.867
CGAACTAGGTCATTGACAGGAAAGTGAATAGTAA	2.15	3.65	3.62	2.19	2.61	2.27	0.512	0.797
CGAACTAGGTCATTGACAGGACATTGAATAGTAA	2.8	4.62	4.56	2.52	2.75	2.9	0.971	1.62
CCTGCTAGGTCAATGCTCAGCTAAAGCAGCTCGC	2.37	3.14	4.3	1.92	1.47	1.97	0.173	-0.26
CCTCGGAGGACAACAGGAGCTCAGAGCTGCCAGA	-0.211	0.18	0.813	0.0828	-0.62	0.178	-0.484	-0.365

Sequence	PBM binding z-score [1]	PBM binding z-score [2]	PBM binding z-score [3]	PBM binding z-score [4]	PBM binding z-score [5]	PBM binding z-score [6]	PBM binding z-score [7]	PBM binding z-score [8]
CCTCGGAGGACAGAAGGTTAGAGCTGTCCGCTTT	0.668	0.736	0.681	-0.0367	-0.125	0.441	-0.513	-0.565
TAGCCTATGTCATTCAGGGGCCAGTATAGAAAGC	0.708	1.65	0.547	-0.121	0.203	0.454	-0.611	-0.479
TATACAGGGTGAAAGGCCAGAGTACGAATGTCGA	1.29	1.67	1.69	-0.111	2.07	1.18	-0.0839	0.653
CGAACTAGGTCAGAACAGGATAGTGAAGGATGAT	1.64	2.44	3.17	0.707	1.34	2.39	0.235	0.187
ATAACAAGGTGATCGTGAGGTCGTTGATACTAAC	1.58	2.43	1.23	0.955	1.76	3.48	2.31	2.78
TCAGACAGGTGAAGTTAACTCAGGTACGCAGTCG	0.596	0.588	0.629	1.33	0.838	1.55	0.285	0.404
ATATGTAGGTTAGTTGGGGTCATTCAGACTAGGC	3.96	4.34	2.99	2.64	6.03	5.13	3.99	5.97
TCTAGTTGGTCACGGAGGTCACATACGACGGGTA	4.57	4.42	4.92	1.16	4.57	3.68	2.58	2.84
CGCCAAAGTTCAACTAAGGTAACGTAAAGCACGC	4.29	5.87	6.48	4.67	4.49	5.24	2.11	3.81
AGAATGAGGTTATTAAGATGAGGGAATTGCGGTC	0.734	1.15	0.922	1.9	1.87	2.08	0.746	1.16
ATTATTAGTTGACTTAGGGCAACCGATACGACGC	1.41	1.11	1.23	0.507	0.918	1.65	1.03	1.41
GCTGCTAGGTAAACTGATGGTCAGCTAAAGCTCG	-0.0474	-0.174	-0.241	-0.0334	-0.342	-0.142	-0.754	-0.973
TCTGCTAGGTCAACGATGGTCAGCTCATCTGCTA	3.24	3.91	4.62	1.05	2.41	3.15	0.671	-0.436
GATACAGGGCCAGCTAGAGGCCAGAGTATGGAAA	0.561	0.806	0.594	-1.03	-0.349	-0.394	-0.861	-0.246
TCTGCTAGGTCAACGATCGTCAGCTAATCTGCTA	2.88	4.06	4.96	0.835	2.44	2.6	0.335	-0.498
AGAACGAGGGCAATGTGTTGATAGCACGGGTGGC	1.23	1.16	1.44	1.74	0.945	0.861	-0.000904	0.944
AATACAGGGTCATCGTAGGCCAGAATACGCACAG	3.68	5.69	5.13	3.5	6.42	4.4	1.5	3.25
TTACCAAGCTGAGCTGAGGTCGTTGATCCAACTC	0.0127	-0.204	-0.865	0.00802	0.266	2.08	1.17	0.915
TCTATTAGTTGATTAGGGCTACCGAAACAGCGGA	-0.115	0.318	0.15	0.904	0.363	0.166	-0.0313	0.356

From the supplement of paper PMC6555819
